High-throughput results: PubChem, NMMLSC
This is a sample that favours compounds with a hit; in the whole collection about 0.93% have one here.
LAP4-GFP MLPCN: alters LAP4-GFP fluorescence in TOR pathway yeast screen | S. cerevisiae LAP4-GFP multiplex, flow cytometry GFP, 3 h; median GFP as percent of DMSO wells | AID 2023 | 0.34% of 320,000 active | GFP response vs DMSO, % at 10 µM;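 active means GFP response vs DMSO above a set limit, about the screen mean plus 3 SD, cut at about 150% in these data; inconclusive means under 70 cell events counted for the yeast strain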
CIT2-GFP yeast: yeast TOR pathway CIT2-GFP modulation; S. cerevisiae CIT2-GFP strain, flow cytometry, 3 h; 100 means same as DMSO wells; GFP response vs DMSO, % at 10 µM; 0.065% of 320,000 active; AID 2029;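 active means GFP response relative to DMSO above a set limit, near the screen mean plus 3 SD, cut at about 150% in these data; inconclusive means Fewer than 70 cells measured for a yeast strain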;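 further: ratio of well median GFP fluorescence to mean of DMSO wells on the plate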
MEP2 TOR yeast: yeast TOR pathway MEP2-GFP modulation. 0.51% of 330,000 active. S. cerevisiae MEP2-GFP strain, flow cytometry GFP, 3 h; 100% = DMSO control level. GFP response vs DMSO, % at 10 µM;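 active means GFP response versus DMSO above a set limit, roughly screen mean plus 3 SD, cut at about 180% in these data; inconclusive means fewer than 70 cells counted for a yeast strain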;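 further: median GFP fluorescence of the barcode-gated MEP2-GFP cells per well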
RPL19A TOR yeast: alters RPL19A-GFP fluorescence in TOR pathway yeast screen | S. cerevisiae RPL19A-GFP strain, flow cytometry, 3 h; hits give low values | 0.3% of 330,000 active | AID 2025 | percent response vs DMSO, % at 10 µM;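 active means percent response vs DMSO below 50%; inconclusive means fewer than 70 events counted for the yeast strain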;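 further: median channel GFP fluorescence of the barcoded RPL19A-GFP strain; lower means less RPL19A-GFP as with rapamycin TOR inhibition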
AGP1-GFP MLPCN: alters AGP1-GFP fluorescence in TOR pathway yeast screen. S. cerevisiae AGP1-GFP multiplex flow cytometry, 3 h; GFP as percent of DMSO wells. GFP response vs DMSO, % at 10 µM. 0.02% of 320,000 active. AID 2066;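 active means GFP response relative to DMSO above a set limit, near screen average plus 3 SD, cut at about 150% in these data; inconclusive means fewer than 70 cells counted for the yeast strain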;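 further: median GFP channel fluorescence of the gated AGP1 strain per well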
Numbers stand for hits; . = inactive; ? = inconclusive; / = not tested or not shown; [ ] = remark or other dose.

SMILES	LAP4-GFP MLPCN	CIT2-GFP yeast	MEP2 TOR yeast	RPL19A TOR yeast	AGP1-GFP MLPCN
O=c1cc(-c2ccc(C(F)(F)F)cc2)oc2ccccc12	.	?	181[may fluoresce violet]	44[may fluoresce violet]	?
Cn1cnnc1SCc1ccc(C(=O)N=Nc2c(O)n(C)c3ccccc23)cc1	.	.	.	.	.
CSc1nnc(Cc2cc(=O)[nH]c(=O)[nH]2)n1-c1cccc(C)c1	.	?	225.4[may fluoresce violet]	.	.
C=CCNC(=O)c1ccc(Cn2c(=S)[nH]c3cc4c(cc3c2=O)OCO4)cc1	.	.	.	.	.
COc1ccc(Nc2cnn(-c3nc4ccccc4s3)c(=O)c2Cl)cc1	.	.	181	.	.
CCc1cc(=O)oc2c(C)c(OCC(=O)N3CCCc4ccccc43)ccc12	.	?	248.1[may fluoresce violet]	38.5[may fluoresce violet]	?
O=C1/C(=C/c2ccco2)SC(=S)N1C1CCS(=O)(=O)C1 (stereo unspecified)	?	?	?	16[may fluoresce violet]	?
Nc1nc(N)c2c(n1)CCCC2	.	.	.	.	.
COc1ccc(C2CC(c3cccs3)=NN2c2ccc(C=O)cc2)cc1 (stereo unspecified)	.	?	.	23[may fluoresce violet]	?
Cc1ccc(NC(=O)c2ccccc2NC(=O)CCC(=O)O)cc1	.	.	.	.	.
CCc1ccccc1N1CCN(S(=O)(=O)c2ccc(F)c(C)c2)CC1	.	.	.	.	.
COC(=O)c1ccc(/C=N/NC(=O)CC(=O)NC2CCCCC2)cc1	.	.	.	.	.
COc1cccc(C(=O)NC2CC3CCCC(C2)N3Cc2ccc(C)cc2)c1 (stereo unspecified)	.	.	.	.	.
Cc1oc(-c2ccccc2F)nc1CN1CCC(C(=O)NCc2ccco2)CC1	.	?	202[may fluoresce violet]	.	.
Cc1ccc(CNS(=O)(=O)c2cc(F)ccc2CN2C(=O)c3cccnc3C2=O)o1	.	.	.	.	.
CCc1c(C#N)c(SCCC(=O)Nc2ccc(F)cc2)nc2c1C(=O)CC(C)(C)C2	.	.	.	.	.
CCOCCCn1c(=NC(=O)c2cccnc2)c(C(=O)OCC)cc2c(=O)n3ccccc3nc21	.	?	196[may fluoresce violet]	43[may fluoresce violet]	.
CCOC(=O)c1cc2c(=O)n3ccccc3nc2n(C(C)C)c1=NC(=O)c1ccco1	.	?	257.2[may fluoresce violet]	34.8[may fluoresce violet]	.
N#C/C(C(=O)Nc1ccc(Cl)cc1)=C(/S)Nc1ccccc1	194.3	.	.	.	.
C=CCn1c(-c2c[nH]c3ccccc23)n[nH]c1=S	.	.	.	.	.
CN(C)CCOC(=O)/C(=C/c1cn(C)c2ccccc12)NC(=O)c1ccccc1	.	?	296.2[may fluoresce violet]	45.2[may fluoresce violet]	?
Cc1noc2ncnc(Sc3ccc(Cl)cc3)c12	166	.	.	.	.
Cc1ccc(C)c(-n2c(Cc3cc(=O)[nH]c(=O)[nH]3)nnc2SCC(=O)NCC2CCCO2)c1 (stereo unspecified)	.	?	233.9[may fluoresce violet]	23.1[may fluoresce violet]	?
O=C(Nc1ccc(Nc2ccccc2)cc1)c1ccc(Cl)cc1	.	.	.	.	.
CCOC(=O)c1ccc(N2CN(C3CCCCC3)CNC2=S)cc1	.	?	237[may fluoresce violet]	31[may fluoresce violet]	?
SMILES	LAP4-GFP MLPCN	CIT2-GFP yeast	MEP2 TOR yeast	RPL19A TOR yeast	AGP1-GFP MLPCN
O=C(NC1CCN(Cc2ccccc2)CC1)C(NS(=O)(=O)c1cccc2nsnc12)c1ccccc1 (stereo unspecified)	.	.	.	.	.
O=C(c1ccc2c(c1)OCO2)N1CCC(Cc2ccccc2)CC1	.	?	272.9[may fluoresce violet]	26.1[may fluoresce violet]	?
O=[N+]([O-])c1ccc(S(=O)(=O)N2CCSC2c2ccco2)cc1 (stereo unspecified)	.	.	.	.	.
COc1ccc(S(=O)(=O)NCc2ccccn2)cc1NC(=O)c1ccccc1F	.	?	231[may fluoresce violet]	.	.
CCOC(=O)CCC(NC(=O)c1ccc(NCN2C(=O)CCC2=O)cc1)C(=O)OCC (stereo unspecified)	.	.	.	.	.
CCn1c(SCC(=O)NCC2CCCO2)nc2c(c1=O)SCC2 (stereo unspecified)	.	.	.	.	.
CN(C)CCNC(=O)Nc1ccc(Cl)c(Cl)c1	.	.	.	.	.
CCc1ccc2c(c1)/C(=N/OC)C(=O)N2	.	.	.	.	.
O=C(NCCCN1CCCC1=O)c1ccc2c(c1)NC(=O)c1ccccc1S2	.	.	.	.	.
Cc1nc(SCC(=O)N2CCc3ccccc32)n[nH]1	.	?	365.5[may fluoresce violet]	40.4[may fluoresce violet]	?
CCn1c(-c2cc(-c3ccc(C)c(C)c3)nc3ccccc23)n[nH]c1=S	.	.	.	.	.
